# Data as given in PubChem BioAssay (Tox21).
# Results filed as inconclusive are left out. A number with no mark means an inactive call. The source made the active and inactive calls. Calls come from the whole dose curve; as a rule, active = well fitted inhibition curve with a large enough effect in the repeat runs; inconclusive = weak or mixed curves; inactive = no such curve, though single readings can be large or run the other way. Positions of bridges follow the written chain, without caps; N, C: chain ends. Where a SMILES comes first, the peptide text is derived from it. Non-standard residues stand in square brackets, D forms with d. Residues, ends and D or L forms follow the SMILES beside them. hArg = N=C(N)NCCCC[C@H](N)C(=O)O; Mpa = O=C(O)CCS
# Biological target: Cytochrome P450 1A2 (Homo sapiens) (UniProt P05177)
# Test: Cytochrome P450 Family 1 Subfamily A Member 2 (CYP1A2) small molecule antagonists: luciferase reporter qHTS assay (AID 1671199); note: nearly all actives have a fitted effect of over 50% in size
# Conditions: P450-Glo CYP1A2 enzyme, luciferin luminescence, 1 h; series mostly up to 115 µM; activity change, negative = inhibition: at the top concentration
# Text: National Center for Advancing Translational Sciences [NCATS]
# U.S. Environmental Protection Agency [EPA]
# National Institutes of Environmental Health Sciences [NIEHS]
# National Toxicology Program [NTP]
# U.S. Food and Drug Administration [FDA]
# Cytochrome P450 (CYP) enzymes are membrane-bound hemeproteins that play a key role in metabolism of drugs and xenobiotics. Evaluation of the effect of chemicals on CYP isozymes is useful to minimize the adverse drug reactions and toxicities in drug development process. Tox21 chemicals were tested for their effect on CYP enzyme activities by using P450-Glo (TM) screening systems (Promega Corporation, Madison, WI). These systems provide a luminescent method containing proluciferin substrates and are converted to luciferin products by CYP isozymes. The luciferin products formed are detected with a luciferin detection reagent, and the amount of light produced is proportional to CYP activity. P450-Glo (TM) CYP1A2 screening system (Catalog. No. V9770) was used to detect the compounds that interfere in CYP1A2 activity. The positive control compound used for CYP1A2 assay is furafylline (Sigma-Aldrich, St. Louis, MO).
# Tox21 Assay Protocol Summary:
# Two ul of enzyme-substrate mix was dispensed into medium binding white/solid 1536-well plates (Greiner Bio-One North America Inc., Monroe, NC) using a BioRaptr Flying Reagent Dispenser (FRD, Beckman Coulter, Brea, CA). Compounds dissolved in DMSO and positive control (furafyllline) were transferred to the assay plates at 23 nl using a Pintool station (Wako, San Diego, CA). The assay plates were incubated at room temperature for 10 min. Then 2 ul of NADPH regeneration solution was added to each well of the assay plates using an FRD and incubated at room temperature for 1 h. The reaction was stopped by adding 4 ul of detection reagent using an FRD and after 20 min incubation at room temperature the luminescence signal was measured using a ViewLux plate reader (Perkin Elmer, Shelton, CT). Data were expressed as relative luminescence units.
# % is set by controls: 0 for no effect and ±100 for the full control effect; potency is the fitted concentration of half-maximal effect.
# Chain of Cytochrome P450 1A2 (Homo sapiens) (P05177 whole entry, looked up): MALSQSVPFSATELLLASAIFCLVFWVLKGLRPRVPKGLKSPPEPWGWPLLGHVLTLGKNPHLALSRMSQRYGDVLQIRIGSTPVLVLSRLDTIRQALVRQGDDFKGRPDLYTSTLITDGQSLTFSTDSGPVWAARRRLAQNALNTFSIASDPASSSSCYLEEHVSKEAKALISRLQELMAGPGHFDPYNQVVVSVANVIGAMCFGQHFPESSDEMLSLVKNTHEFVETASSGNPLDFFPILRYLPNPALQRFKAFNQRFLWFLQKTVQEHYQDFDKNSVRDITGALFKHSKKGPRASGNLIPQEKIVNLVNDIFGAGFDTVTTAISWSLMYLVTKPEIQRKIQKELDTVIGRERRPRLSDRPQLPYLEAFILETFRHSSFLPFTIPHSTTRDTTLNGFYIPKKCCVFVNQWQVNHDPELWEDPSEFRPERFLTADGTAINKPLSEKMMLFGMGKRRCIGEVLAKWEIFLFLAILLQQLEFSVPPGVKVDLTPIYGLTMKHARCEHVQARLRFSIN
Compound,"activity change, negative = inhibition",Potency
COCCc1ccccn1,12.6% [at 53 µM],
CCC(=O)c1c(O)cc(O)cc1O,,12.9 µM (active)
CSc1cnccn1,-17.9%,
Nc1nc(-c2ccccc2)c(Br)c(=O)[nH]1,-17.2% [at 53 µM],
O=NN(CCCl)C(=O)NC1CCCCC1,10.1% [at 53 µM],
COC(=O)/C=C\C(=O)O,-15.4%,
CC1=C(C(=O)O)N2C(=O)[C@@H](NC(=O)[C@H](N)C3=CCC=CC3)[C@H]2SC1,-0.238% [at 53 µM],
Cc1ccc(N)cc1S(=O)(=O)O,,39.9 µM (active)
COP(=O)(O)OP(=O)(O)OC,-12.8%,
CC(C)C1OCCN1CCOC(=O)NCCCCCCNC(=O)OCCN1CCOC1C(C)C (stereo not given),-20%,
CC(C)OC(=O)OCOP(=O)(CO[C@H](C)Cn1cnc2c(N)ncnc21)OCOC(=O)OC(C)C,-8.94% [at 53 µM],
NC(=O)[C@@H]1CSSCCC(=O)N[C@@H](CCCCN=C(N)N)C(=O)NCC(=O)N[C@@H](CC(=O)O)C(=O)N[C@@H](Cc2c[nH]c3ccccc23)C(=O)N2CCC[C@H]2C(=O)N1 ([Mpa][hArg]GDWPC-NH2; disulfide 1-7),-13.5% [at 53 µM],
O=C(O)CNC(=O)CNC(=O)CNC(=O)CSC(=O)c1ccccc1,6.51% [at 53 µM],
C/C=C(\C)C(C)=O,-14.6%,
CN1C[C@@H]2C[C@H]1CN2c1cc2c(cc1F)c(=O)c(C(=O)O)cn2C1CC1,-8.84% [at 23.6 µM],
CC(=O)CC(=O)OC(C)(C)C,-23.5%,
CCOc1ccccc1OCC1CNCCO1 (stereo not given),,0.575 µM (active)
CC(N)CCCC(C)(C)O (stereo not given),-3.79% [at 53 µM],
CC12CCC(C1)C(C)(C)C2O (stereo not given),-12.7%,
CCCCCC/C=C/C(=O)OC,-13.4%,

Compound,"activity change, negative = inhibition",Potency
CC(C)(C)NC[C@H](O)COc1cccc2c1CCCC2=O,-1.03% [at 53 µM],
CC(C)NCC(O)c1ccc2ccccc2c1 (stereo not given),,15.5 µM (active)
C=CC(=O)OCC1CCCO1 (stereo not given),-19.1%,
CC(=O)C1C(=O)C=C(C)OC1=O (stereo not given),-13.8%,
CCCC(CC)c1ccccc1 (stereo not given),-19.1%,
CC1(C)CC(OC(=O)CCCCCCCCC(=O)OC2CC(C)(C)NC(C)(C)C2)CC(C)(C)N1,-5.32% [at 23.6 µM],
CC(=O)N[C@@H](CO)C(=O)N[C@@H](CC(=O)O)C(=O)N[C@@H](CCCCN)C(=O)N1CCC[C@H]1C(=O)O (Ac-SDKP-OH),6.66% [at 53 µM],
CCOC(=O)CC1(C)OCC(C)O1 (stereo not given),-9.78%,
CCCCCCCCCOC(=O)c1ccccc1C(=O)OCCCCCCCCC,,35.5 µM (active)
CC(=O)c1cc(C)oc1C,-8.45%,
OCC1CCC(CO)CC1 (stereo not given),-14.9%,
OCC1(CO)COCOC1,-12.4%,
C[Si]1(C)O[Si](C)(C)O[Si](C)(C)O[Si](C)(C)O[Si](C)(C)O1,-3.56%,
COc1nc(N)nc2nc[nH]c12,,17.9 µM (active)
CC(C)Cn1cnc2c1c(=O)n(C)c(=O)n2C,,15.5 µM (active)
CN(C)CCOC(=O)C(c1ccccc1)C1(O)CCCC1 (stereo not given),-13.8% [at 53 µM],
COc1cc(OC)nc(O[C@H](C(=O)O)C(OC)(c2ccccc2)c2ccccc2)n1,-10.5% [at 53 µM],
OCC(O)CN1CCN(c2ccccc2)CC1 (stereo not given),-7.03% [at 53 µM],
COC(=O)c1ccccc1C(=O)O,-24.1%,
Cc1ccc2c(c1)C(=O)c1ccccc1C2=O,,8.91 µM (active)
